# Screening data as filed in PubChem BioAssay.
# The entries come from a sample that favours hits as a whole.
# Ba CapD inh = Bacillus anthracis CapD inhibitors, primary screen, biochemical, fluorescence intensity; CapD gamma-glutamyltranspeptidase (Bacillus anthracis Ames Ancestor); 0.23% of 140,000 active; z-score (concentration not given with the values); purified CapD enzyme, fluorescence intensity read-out; hits give low values; AID 492967, 2010; in the data active = z-score mostly below about -2.9, no sharp cut-off; inactive = mostly above about -1.9
# An asterisk follows results filed as active.
SMILES,Ba CapD inh
N#Cc1cnn(-c2ccccc2)c1NC(=O)CSc1nc2ccccc2s1,-0.12
CCOC(=O)C1CCCN(S(=O)(=O)c2ccc(-c3ccc(=O)[nH]n3)s2)C1 (configuration not stated),1.2
O=C(O)CN1C(=O)/C(=C\c2cc([N+](=O)[O-])ccc2Cl)SC1=S,-1.5
N#CC(C#N)=NNc1ccccc1C(N)=O,-6*
Oc1c(C(c2ccccc2)N2CCOCC2)ccc2cccnc12 (configuration not stated),-0.8
Cc1ccc(N2C(=O)C(O)=CC2(O)c2ccccc2)cc1 (configuration not stated),-1.1
Cc1cc(/C=C2\C(=O)NC(=S)N(c3cccc(Cl)c3)C2=O)c(C)n1-c1cc(C(=O)O)cc(C(=O)O)c1,-5.9*
CCOC(=O)c1ccc(Cn2c3ccc(Br)cc3c3nc4cc(C)c(C)cc4nc32)o1,0.48
CCOC(=O)N1CCN(C(=O)c2c[nH]c3ccc(S(=O)(=O)N(C)c4ccc(C)c(C)c4)cc3c2=O)CC1,0.7
COc1ccc(/C=C2/CC(C(C)(C)C)C/C(=C\c3ccc(OC)cc3OC)C2=O)c(OC)c1 (configuration not stated),0.63
N#Cc1ccccc1CSc1nc2ccccc2c(=O)n1CC1CCC(C(=O)NCc2ccco2)CC1 (configuration not stated),0.41
O=C1N=c2ccccc2=C1N=Nc1c(O)[nH]c2ccccc12,-0.04
COc1cccc(N2C(=O)NC(=O)/C(=C\c3ccc(OC)c(OC)c3OC)C2=O)c1,-0.59
c1ccc(-c2nnsc2-c2nc3ccccc3[nH]2)cc1,1.6
O=c1c2ccccc2c(=O)n2n1CC=CC2,0.065
O=C(CSc1ccccn1)Nc1ccc(F)c(Cl)c1,-1.3
O=C(N/N=C/c1ccc(Br)cc1)c1ccc([N+](=O)[O-])o1,-1.5
CN(C)c1ccc(N/C=C/C(=O)c2ccco2)cc1,-2.4
O=C(c1ccc(Cl)cc1)N1CCSC1=S,-3.5*
Oc1[nH]c(=S)sc1C=Nc1ccccc1,0.18
O/N=C(\c1ccccc1)c1cc2ccccc2o1,-0.15
Cn1c(=O)c(=O)n(C)c2cc(S(=O)(=O)CCC(=O)NCc3ccccc3)ccc21,5.3
CC(N=CC1=C(O)CC(C)(C)CC1=O)c1ccccc1 (configuration not stated),0.18
COc1cc(/C=C2\NC(=S)NC2=O)ccc1Oc1ccc([N+](=O)[O-])cc1[N+](=O)[O-],0.94
Nc1ncc(S(=O)(=O)c2cccc(C(F)(F)F)c2)c(-c2ccccn2)n1,-0.07
SMILES,Ba CapD inh
COCc1cc(C)nc(OCC2=NN(C(C)=O)C(c3cccc(OC)c3)O2)c1C#N (configuration not stated),5
O=C(NN1S(=O)(=O)c2ccccc2S1(=O)=O)c1nc[nH]c1C(=O)Nc1ccccc1,-0.78
COc1ccc(OC)c(NC(=O)c2cc3ccc(OC)cc3oc2=Nc2ccc(C(=O)O)cc2)c1,0.07
O=C(Nc1ncnc2sc3c(c12)CCCC3)c1ccc(F)cc1,0.5
N#CC(C#N)=Cc1ccc(O)c(Cl)c1,-5.4*
O=C(NN1S(=O)(=O)c2ccccc2S1(=O)=O)c1ccc(OCc2ccc(F)cc2)cc1,-0.59
CC(=O)Oc1ccc(C2Nc3c(C(=O)c4ccccc4)cc(Cl)cc3C3C=CCC32)cc1 (configuration not stated),-0.005
CC1CCCCN1C(=O)c1cc2nc3c(c(C(F)(F)F)n2n1)CCc1ccccc1-3 (configuration not stated),0.075
CC(=O)N(C(C)=O)c1nc(-c2ccccc2)cn1/N=C/c1ccccc1,-7.1*
Fc1ccc(-c2[nH]ncc2CN2CCN(Cc3ccccc3)CC2)cc1,-0.29
CC(CCc1ccccc1)NC(=O)CCc1nnc2ccc(N3CCOCC3)nn12 (configuration not stated),-0.03
Cc1ccc(C)n1-c1cccc(N)c1,0.07
CC(C)(O)c1cn2ccccc2n1,16
CSCCC(NC(=O)c1ccc(C(F)(F)F)cc1)C(=O)NN=Cc1cccc(Oc2ccc(C(C)(C)C)cc2)c1 (configuration not stated),0.24
CS(=O)(=O)c1cccs1,-0.18
COc1cc(/C=C2/SC(=S)N(NC(C)=O)C2=O)ccc1O,-4.8*
Cc1ccc(S(=O)(=O)CCSc2ccccc2)cc1,0.49
CCOc1ccc(-c2cc(C(N)=O)on2)cc1,-0.86
CCOC(=O)c1sc(COc2ccccc2OC)nc1C,-2.7*
CCOC(=O)c1sc(COc2ccc(C3SCCS3)cc2)nc1C,9.9
COc1ccc2nc(N3CCCC3)sc2c1,-0.3
O=C(/C=C/c1ccccc1)Nc1ccccc1N1CCCC1,0.2
CN(C)/C=C/C(=N)SCc1c(F)cccc1Cl,-3.8*
Brc1ccccc1[C@@H]1Nc2ccccc2[C@@H]2C=CC[C@@H]21,-0.46
CN(C)/C=C1\SC(=O)N(c2ccccc2)C1=O,-6.4*
Cc1csc(NC(=O)CSCC(=O)O)c1-c1nc2ccccc2s1,-2.4*
COC(=O)NC1Sc2ccccc2N=C1c1ccccc1 (configuration not stated),-1.1
